An excerpt weighted towards active compounds, which were near 11% of everything screened.
G9a inh: qHTS Assay for Inhibitors of Histone Lysine Methyltransferase G9a | Histone-lysine N-methyltransferase EHMT2 (Homo sapiens), Q96KQ7 | G9a H3K9 monomethylation, AlphaScreen, 2 h | Potency, µM (series often up to 102 µM), without a hit: at the highest dose activity, negative = inhibition, usual class: inhibitors | 8.8% of 350,000 active | AID 504332, 2011; note: potency is the fitted concentration of half-maximal effect; % is set by controls: 0 for no effect and ±100 for the full control effect; nearly all actives have a fitted effect of over 75% in size
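Using a bead-based AlphaScreen, monomethylated H3K9 product from 2 h room-temperature reactions (G9a 20 nM, peptide 500 nM, SAM 20 uM) was detected with 0.5 ug/mL rabbit anti-H3K9me1 antibody.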
L3MBTL1 inh: qHTS Assay for the Inhibitors of L3MBTL1 | 0.66% of 230,000 active | AlphaScreen L3MBTL1–H3K9me1 peptide binding | Lethal(3)malignant brain tumor-like protein 1 (Homo sapiens), Q9Y468 | AID 485360, 2010 | Potency, µM (series often up to 57.1 µM), for the others: at the top dose activity, negative = inhibition, most hits filed as inhibitors; note: potency is the fitted concentration of half-maximal effect; % is set by controls: 0 for no effect and ±100 for the full control effect; nearly all actives have a fitted effect of over 60% in size
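L3MBTL1 50 nM + b-AHA-H3(1-15)K9me1 75 nM, 30 min RT; compound added, 30 min RT; streptavidin donor/Ni-chelate acceptor beads 10 ug/mL each final, 30 min RT dark; AlphaScreen read.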
HP1b chromo inh: HTS for Inhibitors of HP1-beta Chromodomain Interactions with Methylated Histone Tails. Chromobox protein homolog 1 (Homo sapiens), P83916. AlphaScreen HP1-beta / biotin-H3K9me3 peptide binding. Potency, µM (highest dose often 114 µM), for the others: at the top dose activity change, negative = inhibition, actives largely listed as inhibitors. 0.56% of 390,000 active; note: potency is the fitted concentration of half-maximal effect; nearly all actives have a fitted effect of over 70% in size
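HP1-beta protein (50 nM final) preincubated 30 min at room temperature with biotinylated H3(1-18)K9me3 peptide (50 nM) in PBS pH 7.4, 0.01% Tween-20, then compound added for 30 min. AlphaScreen streptavidin donor/nickel chelate acceptor beads (10 ug/mL final), 30 min dark, luminescence read.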
BAZ2B block: qHTS Assay for Inhibitors of BAZ2B | AlphaScreen BAZ2B-H3K14Ac peptide displacement | AID 504333, 2011 | Bromodomain adjacent to zinc finger domain protein 2B (Homo sapiens), Q9UIF8 | 4.4% of 360,000 active | Potency, µM (top dose mostly 114 µM), for the others: top-dose activity change, negative = inhibition, most hits filed as inhibitors; note: potency is the fitted concentration of half-maximal effect; % is set by controls: 0 for no effect and ±100 for the full control effect; nearly all actives have a fitted effect of over 60% in size
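In this displacement format the biotinylated H3(5-23) peptide acetylated at Lys14 serves as ligand at 50 nM, with BAZ2B at 50 nM in PBS pH 7.4 containing 0.01% Tween-20. Donor and acceptor beads are 10 ug/mL final.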
PI5P4K alpha inh: qHTS for Inhibitors of phosphatidylinositol 5-phosphate 4-kinase (PI5P4K) | max response, % | PI5P4Kalpha enzyme, ADP-Glo luminescence, 60 min; active compounds read low | Phosphatidylinositol 5-phosphate 4-kinase type-2 alpha (Homo sapiens), P48426 | 1.2% of 330,000 active | AID 652105, 2013; active = max response of -50% or lower; inconclusive = between -30% and -50%; inactive = -30% or higher; note: value at the top dose of about 77 µM; % is set by controls: 0 for no effect and ±100 for the full control effect
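Quantitative HTS of the MLSMR library against PI5P4Kalpha with substrate. ATP added last at 5 microM final; room temperature, 60 minutes. Remaining ATP depleted, ADP converted and read as luminescence.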
JMJD2A Tudor: qHTS Assay for Inhibitors of JMJD2A-Tudor Domain. Lysine-specific demethylase 4A (Homo sapiens), O75164. AlphaScreen JMJD2A-Tudor / H3K4me3 peptide binding. Potency, µM (series often up to 114 µM), for inactives: at the highest dose activity change, negative = inhibition, usual class: inhibitors. 4.4% of 390,000 active; note: potency is the fitted concentration of half-maximal effect; % is set by controls: 0 for no effect and ±100 for the full control effect; nearly all actives have a fitted effect of over 50% in size
An asterisk follows results filed as active; ? = inconclusive; . = no result given; [ ] = remark or other dose. Unless noted, calls come from the whole dose curve; as a rule, active = well fitted inhibition curve with a large enough effect; inconclusive = small, poorly fitted or top-dose-only effect; inactive = no such curve, though single readings can be large or run the other way.

SMILES	G9a inh	L3MBTL1 inh	HP1b chromo inh	BAZ2B block	PI5P4K alpha inh	JMJD2A Tudor
CCc1c(-c2ccccc2)nc2ccccc2c1C(=O)NC(C)c1ccccc1 (stereo unspecified)	1%[59 µM]	.	20%	-2%	.	-15%
CC(=O)Nc1nonc1NC(=O)CSC1=NCCS1	56µM*	38%	50%	10%	-1	-30%
NS(=O)(=O)c1ccc(NC(=S)NC2CCCCC2)cc1	25µM*	-4%	-4%	-29%	-7	-14%
CCN1CCN(C(=O)Cn2ncc3c4ccccc4n(Cc4ccccc4F)c3c2=O)CC1	0%[59 µM]	.	23%	-3%	.	-4%
NC1=NC(=O)C(=Cc2ccccc2)S1	.	.	23%	.	15	-15%
NC(=O)c1ccsc1NC(=O)COC(=O)c1c(F)cccc1Cl	20%[2.33 µM]	-3%	2%	7%	-1	-17%
COc1ccc(N2CCN(c3ncnc4onc(-c5ccc(F)cc5)c34)CC2)cc1	18µM*	.	-1%	-33%[57.1 µM]	.	?
CCc1cccc(C)c1NC(=O)c1cc(S(=O)(=O)NCc2ccccc2Cl)ccc1F	5%[59 µM]	.	-6%	2%	.	?
Cc1ccc2cc(CN(Cc3ccccc3)Cc3nnnn3C3CCCC3)c(=O)[nH]c2c1	-7%[12.7 µM]	-12%	14%	4%	.	-27%
O=C1c2cccc3c([N+](=O)[O-])ccc(c23)C(=O)N1O	?	.	14%	50µM*	?	?
Cc1cc(N(C)Cc2ccccc2)n2nc(-c3ccc(C(C)(C)C)cc3)nc2n1	-28%[59 µM]	.	17%	-10%	.	-16%
COc1ccccc1Nc1nc(-c2sc(N)nc2C)cs1	13µM*	-8%	?	?	-23	?
O=C(NCc1ccccc1Cl)c1ccc(NC(=O)N2CCSc3ncccc32)cc1	-3%[59 µM]	.	21%	-11%	.	-8%
O=C(Nc1cccc(F)c1)c1ccc(Br)o1	28µM*	-10%	16%	-13%	3	-27%
CCN(CC)c1ccc(/C=N/N2CCN(Cc3ccccc3)CC2)c(O)c1	?	-3%	-77%	13µM*	13	14µM*
COc1cc(NC(=O)c2cc(Cl)c(OC)c(Cl)c2)ccc1NC(=O)c1cc2ccccc2o1	0%[59 µM]	.	14%	3%	.	-19%
Cn1c(-c2ccccc2)n[nH]c1=S	.	8%	23%	-3%	4	22µM*
Cc1ccc(Nc2nc(NCc3ccco3)nc3nccnc23)cc1Cl	.	.	54%	.	.	-6%
CCCCOC(=O)c1cc(-c2ccc(/C=N/n3cnnc3)o2)ccc1Cl	.	.	-4%	.	.	56µM*
O=C(N/N=C/c1cccc([N+](=O)[O-])c1)c1ccc2c(c1)OCCO2	-24%[59 µM]	1%	12%	0%	1	-5%
OC(CNCC1CCCO1)Cn1c2ccc(Cl)cc2c2cc(Cl)ccc21 (stereo unspecified)	0%[2.33 µM]	-5%	18%	-35%	11	-9%[57.1 µM]
CCOc1ccc(CN(C(=O)c2ccco2)C2CCS(=O)(=O)C2)cc1 (stereo unspecified)	.	-2%	9%	5%	7	-8%
CCOC(=O)c1c(C)[nH]c(-c2csc(N)n2)c1C	28µM*	?	?	?	-2	?
Cn1c2ccccc2c(=O)c2ccc(C#Cc3ccc(N)cc3)cc21	50µM*	34%	87%	-26%	1	23%
COc1ccc(CNc2nc(Cl)nc3nc[nH]c23)cc1	.	.	26%	.	.	-18%
SMILES	G9a inh	L3MBTL1 inh	HP1b chromo inh	BAZ2B block	PI5P4K alpha inh	JMJD2A Tudor
Fc1ccc(-c2noc3ncnc(NCCc4ccccc4)c23)cc1	6%[59 µM]	.	35%	22%[57.1 µM]	.	16%
O=C(Cn1c(=O)c2cccn2c2cccnc21)NCCCN1CCN(c2ccc(F)cc2)CC1	?	.	23%	-32%	0	-33%
COc1cccc(Cn2c(=O)n(CC3CCC(C(=O)N4CCOCC4)CC3)c(=O)c3sccc32)c1 (stereo unspecified)	18%[59 µM]	.	129%	-1%	.	-19%
CCCCOc1ccc(CNC(=O)Cc2ccc(NC(=O)N3CCCCc4ccccc43)cc2)cc1	-5%[59 µM]	.	10%	-19%	.	79µM*
COCCN1CN=C(Nc2nc3ccccc3o2)NC1	71µM*	0%	39%	6%	-6	?
Cc1ccc(C)c(OCCN2CCOCC2)c1	?	.	37%	-16%	0	10%
Nc1cc2nsnc2cc1Br	?	16µM*	?	12%[57.1 µM]	-16	-35%
Cc1ccc(C2C(=O)c3ccccc3C2=O)cc1	?	.	1%	?	-1	-15%
COC(=O)c1cc(CSc2nnc(NC3CCCCC3)s2)oc1C	?	.	19%	?	6	89µM*
Cc1c(O)ccc(C(=O)CN2CCN(Cc3ccccc3)CC2)c1O	79µM*	.	72%	-31%	0	9%
O=C(CSc1ccc2nnc(-c3cccc(F)c3)n2n1)N1CCCc2ccccc21	?	-6%	-9%	0%	2	-40%
O=C(Cn1cc(C(=O)c2ccco2)c2ccccc21)Nc1ccccc1C(F)(F)F	-4%[59 µM]	.	17%	-7%	.	-16%
O=C(O)CCCNc1n[nH]c(=O)[nH]c1=O	14µM*	-2%	35%	?	3	-10%
Cc1ccccc1NC(=O)Cc1nnc(SCC(=O)NC2=NCCS2)n1C	?	.	-8%	-2%	7	25µM*
CCNc1nc(NCC)nc(C(=O)Nc2ccccc2)n1	8%[0.501 µM]	?	58%	10µM*	4	79µM*
O=C(c1cnccn1)N1CCC[C@@]2(CCN(Cc3cc(C(F)(F)F)cc(C(F)(F)F)c3)C2)C1	-2%[12.7 µM]	.	.	.	.	.
CN1CCC(NCCC(c2ccc(F)cc2)c2ccc(Cl)cc2)CC1 (stereo unspecified)	25µM*	.	-19%[57 µM]	50µM*	2	0.71µM*
